Holding throughout (assay): NCI-60 one-dose screen, 48 h (100 = growth as untreated, 0 = no growth, -100 = all killed)
Holding throughout (details): 10 µM

Test [1] relates to SK-MEL-2 melanoma.
The subject of test [2] is EKVX NSCLC.
For test [3], the system named is SN12C renal.
Test [4] deals with UO-31 renal.
Test [5] relates to ACHN renal.
Test [6] deals with CAKI-1 renal.
In test [7] the test system is A498 renal.
Test [8] concerns CCRF-CEM leukemia.
Test [9] has as its system MOLT-4 leukemia.
In test [10] the test system is SR leukemia.
Test [11] relates to RPMI-8226 leukemia.
Test [12] relates to OVCAR-8 ovarian.
Test [13] concerns OVCAR-5 ovarian.
The test system of test [14] is OVCAR-4 ovarian.
In test [15] the test system is SK-OV-3 ovarian.
Test [16] has as its system IGROV1 ovarian.
For test [17], the system named is OVCAR-3 ovarian.
The test system of test [18] is HS 578T breast.
Test [19] deals with NCI/ADR-RES ovarian.

This is part of a sample that, as a whole, favours compounds with a hit. Of some 83,000 tested, about 20% had one in any assay.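 Results are percent growth after 48 hours of single-concentration exposure. 100 means growth as in untreated cells, lower positive values show inhibition; negative values down to -100 show cell death.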 Unmarked numbers belong to inactive results. Active and inactive are the calls of the source. How the source made its calls: active means growth percent below 10; inactive means the rest.

9 compounds from PubChem BioAssay (NCI) can be followed below.

Turning to `COc1cccc(C2C(C#N)=C(N)Oc3cc(N)ccc32)c1` (stereo not drawn), the growth in [1] was 24.5%; in [2], 55.7%; in test [3], 36.3%; in [4], 49.7%; in test [5], 55.4%; in test [6], 31.9%. Further, the growth is 1.48% (active) in test [7]; 11.4% in test [8]; 28.9% in test [9]; 14.4% in test [10]; 19.6% in [11]; 30.7% in test [12]. The growth is 40.6% in test [13]; 43.8% in test [14]; 48.9% in test [15]; 32.4% in test [16]; -26.5% (active) in test [17]; 22.1% in [18]. Further, the growth in [19] is -7.69% (active).
Consider `COc1cc(/C=C2\CCCC3=C2NC(N)=NC3c2cc(OC)c(OC)c(OC)c2)cc(OC)c1OC` (stereo not drawn), for which the growth was -0.813% (active) in test [1]; 56% in [2]; -5.19% (active) in test [3]; 34.3% in test [4]; -37.9% (active) in test [5]; -4.06% (active) in [6]. Moreover, the growth in [7] is 0.45% (active); in test [8], 2.89% (active); in test [9], -3.56% (active); in [10], 1.07% (active); in test [11], -15.4% (active); in test [12], -35.8% (active). For the same compound, the growth in test [13] is 6.85% (active); in [15], 7.16% (active); in test [16], -19.4% (active); in test [17], -17.7% (active); in test [18], 37%; in test [19], 3.96% (active).
As to `COc1ccc(N(C)c2ncnc3occ(C)c23)cc1`, the growth in test [1] was -4.77% (active); in test [2], 42.1%; in test [3], 34%; in [4], 26.5%; in [5], 29%; in [6], -6.13% (active). In addition, the growth in [7] is 68.7%; in test [8] it was -20.9% (active); in test [9] it was -1.42% (active); in test [10] it was -36.1% (active); in test [11] it was -36.1% (active); in [12], -21.9% (active). Further, the growth in test [13] is 28.1%; in test [14], 40.2%; in test [15] it was 19.9%; in test [16] it was -11.1% (active); in test [17], -39.9% (active); in test [18], 110%. The growth in test [19] was -16.2% (active).
Take `C[n+]1c2ccccc2nc2ccccc21`: the growth in [1] is -24.2% (active); in [2], 54.9%; in [3], -27.8% (active); in [4], 42.4%; in test [5], 13.6%; in test [6], 15.3%. The growth is 60% in [7]; -0.566% (active) in test [8]; 24.9% in test [9]; 25.9% in test [10]; -17.2% (active) in test [11]; 10.3% in [12]. The growth in test [13] was 42.1%; in test [14], 21.9%; in test [15] it was 52%; in [16], 11%; in test [17] it was 4.06% (active); in test [19], 8.6% (active).
Turning to `CN(C)c1ccc(/C=N/NC(=O)c2ccccc2Nc2cccc(C(F)(F)F)c2)cc1`, the growth in [1] is 62.3%; in [2], 82.2%; in test [3] it was 87.6%; in test [4], 77.2%; in [5], 97.4%; in [6] it was 77.7%. For the same compound, the growth in test [7] was 1.42% (active); in [8], 53.4%; in test [9] it was 76.7%; in [10], 85%; in [11], 76.8%; in [12], 99.6%. Besides, the growth was 88.4% in test [13]; 76.1% in test [14]; 100% in [15]; 69.1% in test [16]; 87.7% in test [17]; 83.5% in test [18]. Also, in test [19], the growth was 93%.
As for `CS(=O)(=O)c1nccc(-c2c(-c3ccc(OCCc4ccccc4)cc3)nc3sccn23)n1`, the growth was 108% in test [1]; 94% in [2]; 90.3% in test [3]; 90.6% in test [4]; 101% in test [5]; 90% in test [6]. In addition, the growth in [7] was 84.5%; in test [8] it was 92%; in test [9], 88.9%; in test [10], 88.5%; in test [11], 94.8%; in test [12], 98%. Also, the growth in test [13] was 94.7%; in test [14], 67.8%; in [15] it was 101%; in test [16] it was 110%; in [17], 104%; in test [19], 98.3%.
Take `O=C(N/N=C/c1c(Cl)cccc1Cl)c1ccccc1Nc1cccc(C(F)(F)F)c1`: the growth in test [1] was 71.4%; in [2], 89.8%; in test [3], 92.6%; in test [4], 93.7%; in test [5], 102%; in [6], 95.5%. Further, the growth in [7] is -5.76% (active); in test [8], 73.1%; in test [9], 77.9%; in test [10] it was 70.8%; in test [11] it was 82.5%; in test [12], 103%. Further, the growth in test [13] was 105%; in [14], 99.1%; in test [15] it was 107%; in test [16], 74.9%; in test [17] it was 104%; in [18] it was 85%. Further, the growth in test [19] is 100%.
Take `NC1=NC(c2ccc(Cl)cc2)C2=C(N1)/C(=C/c1ccc(Cl)cc1)CCC2` (stereo not drawn): the growth was 94.7% in test [1]; 93.7% in test [2]; 84.8% in test [3]; 67.8% in test [4]; 95.6% in test [5]; 90.8% in test [6]. Also, the growth in test [7] was 54.7%; in [8], 72.2%; in test [9], 64.9%; in test [10], 20.8%; in test [11], -12.4% (active); in test [12], 41.2%. Besides, the growth is 112% in test [13]; 76.1% in [14]; 80.6% in test [15]; 85.2% in test [16]; 39.1% in [17]; 100% in test [18]. Moreover, the growth in [19] was 92.9%.
On to `COc1ccc2c(c1)OC(N)=C(C#N)C2c1cc(OC)c(OC)c(OC)c1` (stereo not drawn), for which the growth in test [1] is 27.3%; in [2], 49.7%; in test [3], 25%; in [4], 47.2%; in [5], 32.8%; in test [6], 30.4%. Besides, the growth in test [7] was -14.1% (active); in test [8], 7.72% (active); in [9], 7.89% (active); in test [10], 4.02% (active); in test [11], 11.6%; in [12], 14.6%. Further, the growth was 39.3% in test [13]; 39.8% in test [14]; 50% in test [15]; 7.64% (active) in [16]; -39.8% (active) in test [17]; 25.3% in test [18]. The growth in test [19] is -24.3% (active).
